# From ChEMBL document CHEMBL1201862, “PubChem BioAssay data set” (2004)
# The whole screen tested about 400,000 compounds, of which about 2,100 (0.53%) were called active. Inconclusive results (about 14%) are left out. How the calls were made is not given here. The entries come from a sample that favours actives as a whole.
# Biological target: Ataxin-2 (Homo sapiens) (UniProt Q99700)
# Assay: qHTS for Inhibitors of ATXN expression.
# Type: functional
# Ataxin-2 (Homo sapiens), sequence (Q99700 whole entry): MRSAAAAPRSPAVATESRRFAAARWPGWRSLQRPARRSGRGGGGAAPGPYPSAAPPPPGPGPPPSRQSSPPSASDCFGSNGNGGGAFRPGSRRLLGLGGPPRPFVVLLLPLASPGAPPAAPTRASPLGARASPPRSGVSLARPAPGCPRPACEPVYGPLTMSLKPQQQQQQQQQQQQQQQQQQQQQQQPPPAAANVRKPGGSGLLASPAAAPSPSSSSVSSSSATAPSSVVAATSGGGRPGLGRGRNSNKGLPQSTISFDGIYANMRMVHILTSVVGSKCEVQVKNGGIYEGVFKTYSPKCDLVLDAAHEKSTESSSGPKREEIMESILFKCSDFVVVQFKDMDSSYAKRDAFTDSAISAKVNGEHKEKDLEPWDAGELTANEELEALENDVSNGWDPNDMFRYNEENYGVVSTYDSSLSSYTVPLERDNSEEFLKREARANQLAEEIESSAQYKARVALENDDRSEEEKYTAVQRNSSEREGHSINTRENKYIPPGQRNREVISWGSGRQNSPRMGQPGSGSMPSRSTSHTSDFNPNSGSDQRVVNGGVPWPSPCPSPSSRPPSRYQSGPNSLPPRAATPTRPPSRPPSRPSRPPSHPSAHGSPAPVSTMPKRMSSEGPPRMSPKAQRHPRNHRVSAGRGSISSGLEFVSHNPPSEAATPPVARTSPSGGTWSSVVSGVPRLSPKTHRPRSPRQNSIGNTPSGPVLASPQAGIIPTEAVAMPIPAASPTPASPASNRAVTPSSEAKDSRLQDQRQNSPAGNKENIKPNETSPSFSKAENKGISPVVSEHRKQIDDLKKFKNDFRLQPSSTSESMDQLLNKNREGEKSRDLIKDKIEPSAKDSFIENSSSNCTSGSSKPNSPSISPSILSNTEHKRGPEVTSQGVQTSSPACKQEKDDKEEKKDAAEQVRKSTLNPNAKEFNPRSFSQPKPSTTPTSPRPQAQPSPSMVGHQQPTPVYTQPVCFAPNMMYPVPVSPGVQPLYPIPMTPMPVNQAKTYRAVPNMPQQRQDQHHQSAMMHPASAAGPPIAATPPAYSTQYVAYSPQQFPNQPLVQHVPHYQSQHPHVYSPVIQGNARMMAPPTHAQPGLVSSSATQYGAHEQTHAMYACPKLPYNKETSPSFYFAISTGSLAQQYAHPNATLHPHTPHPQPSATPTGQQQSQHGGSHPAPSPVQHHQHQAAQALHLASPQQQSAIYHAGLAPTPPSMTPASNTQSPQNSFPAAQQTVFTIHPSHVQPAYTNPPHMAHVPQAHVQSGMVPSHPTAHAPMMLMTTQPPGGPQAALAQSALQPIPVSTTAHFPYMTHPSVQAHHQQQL
row,Structure (SMILES),Potency
1,CCOc1cc(/C=N\NC(=O)Cc2ccccc2)ccc1OCC(=O)Nc1ccc(C)c(C)c1,31.6 µM (active)
2,CNC(=O)/C(C#N)=C/c1ccc(-c2ccc(Cl)cc2)o1,inactive
3,COc1ccc(C2=CC(c3ccc(C)cc3)n3nnnc3N2)cc1 (stereo unspecified),inactive
4,CN=C(S)Nc1ccc(OCc2ccccc2)cc1,inactive
5,Oc1c(C(Nc2cccc(C(F)(F)F)c2)c2ccncc2)ccc2cccnc12 (stereo unspecified),inactive
6,CC1=CC2C(C(O)CC3(C)C2CC(C)C32OCOC23COCO3)C2(C)CC(C=O)=C(O)C=C12 (stereo unspecified),15 µM (active)
7,Cc1[nH]c2ccccc2c1SCC(=O)N1CCCCC1,inactive
8,Cc1c(Cc2ccccc2)c(=O)oc2cc(OC(=O)c3ccccc3)ccc12,inactive
9,CCCN(CCC)CCNC(=O)CCC(=O)Nc1ccc2nc(N3CCOCC3)cc(C)c2c1,inactive
10,CC1(C)Cc2c(cnn2-c2cccc(F)c2)C(NC(=O)CSc2ccccn2)C1 (stereo unspecified),inactive
11,NC(=NOC(=O)Cc1ccccc1[N+](=O)[O-])c1cccc(Br)c1,inactive
12,COC(=O)[C@]12CCCCC=C1N(Cc1cccc3ccccc13)C(=O)[C@H](CC(=O)N1CCN(C(=O)c3ccco3)CC1)C2,22.4 µM (active)
13,CCNc1nc(-c2sc(NC(=O)C(C)(C)C)nc2C)c(-n2cc(-c3ccccc3)nn2)s1,15.8 µM (active)
14,CCCCC[C@@H](/C=C/C1C(=O)C=C[C@H]1C/C=C\CCCC(=O)OC)OC(C)=O (stereo partly specified),35.5 µM (active)
15,OC(c1cccc(Cl)c1)c1nc(-c2ccc(Oc3ccccc3)cc2)c[nH]1 (stereo unspecified),39.8 µM (active)
16,O=C1OCCN1C(=O)[C@H]1[C@H](c2ccc(Cl)cc2)C(c2ccccc2)=NN1c1ccc(Br)cc1,inactive
17,COc1cccc2sc(N(CCCN(C)C)C(=O)CCS(=O)(=O)c3ccccc3)nc12,20 µM (active)
18,CCCCOCCCNC(=O)C[C@@H]1C[C@@]2(C(=O)OC)CCCCC=C2N(Cc2ccc(Cl)cc2Cl)C1=O,39.8 µM (active)
19,C=C1C(=O)[C@]23C[C@H]1CC[C@H]2[C@]1(C)[C@@H](OC(C)=O)CC[C@@](C)(C(=O)O)[C@H]1C[C@@H]3O,11.2 µM (active)
20,CCN(CC)C(=O)c1sc2nc(-c3ccccc3)ccc2c1N,inactive
21,CCc1nonc1NC(=O)COc1cc(C)c(Cl)c(C)c1,inactive
22,Nc1c(-c2ccc3c(c2)OCCO3)oc2ccccc2c1=O,inactive
23,CCC/C=N/Nc1nc2ccccc2s1,inactive
24,CCOC(=O)C1(C)C(=O)CC2c3nc4ccccc4cc3CN2C1=O (stereo unspecified),inactive
25,C=CCNC(=S)N/N=C(\C)c1ccccn1,2.51 µM (active)
26,Cc1ccc(C2CC(c3cccs3)=NN2C(=O)CCl)cc1 (stereo unspecified),25.1 µM (active)
